Measured values from PubChem BioAssay AID624167 (Sanford-Burnham Center for Chemical Genomics, 2012).

Experiment: inhibition of PEG-3 promoter-driven reporter – cell-based, HeLa, luciferase, CREF/GAPDH counter-screen panel, dose response (AID 624167)
Conditions: CREF/GAPDH counter-screens; run 1, dose range 1, at 100 µM (top of the series)

Row | SMILES | inhibition [%]
1 | CCC(c1nnnn1-c1ccc2c(c1)OCCO2)N1CCC(n2c(=O)[nH]c3ccccc32)CC1 (stereo not drawn) | 92.4
2 | COC(COC(N)=O)C1=C(N2CC2)C(=O)C(C)=C(N2CC2)C1=O (stereo not drawn) | 84.3
3 | CC(=O)OC1CC[C@]2(C#N)[C@H]3CC[C@]4(C)[C@H](C5C=CC(=O)O5)CCC4(O)C3CCC2(O)C1 (stereo partly drawn) | 77.9
4 | O=C(CSC1c2ccccc2-c2ccccc21)N/N=C/c1ccccc1O | 60.3
5 | C=Cc1cc(OC)c2c(c1)c(=O)oc1c2cc(OC)c2c(O)ccc(C3OC(C)C(O)C(C)(O)C3O)c21 (stereo not drawn) | -12.4
6 | CC(=O)OC1(C)CC(C)C(=O)C(C(O)CC2CC(=O)NC(=O)C2)C1 (stereo not drawn) | 89.5
7 | CC1=CC2/C=C(\C)CCC(O)C(O)/C=C/C(=O)C23C(=O)NC(CC(C)C)C3C1C (stereo not drawn) | 99.8
8 | COc1cc2nc(CN3CC=C(c4ccccc4)CC3)[nH]c(=O)c2cc1OC | 56.3
